According to PubChem BioAssay (EPA / NIEHS):
Records with an inconclusive call do not appear. Calls of active or inactive are those of the source. The calls were made as follows, unless noted: active = hit-call score of the fitted dose curve at least 0.9, where 1 is the maximum; inconclusive = response in the unintended direction; inactive = score below 0.9.

Key:
[1] = target: human Peroxisome Proliferator-activated Receptor alpha (PPARa), PPARA (gene 5465) (UniProt Q07869); assay: ATG_PPARa_TRANS: Attagene TRANS-FACTORIAL HepG2 Assay for human Peroxisome Proliferator-activated Receptor alpha (PPARa) (AID 2283001)
Method in brief: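 Cells (HepG2) are transfected with multiple reporter transcription units, exposed to chemical for 24 h, then total RNA is reverse-transcribed and amplified. Labelled products are quantified by capillary electrophoresis; induction is referenced to DMSO.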

[2] = target: Nuclear receptor subfamily 1 group I member 2 (Homo sapiens) (UniProt O75469); assay: ATG_PXR_TRANS: Attagene TRANS-FACTORIAL HepG2 Assay for human Pregnane X Receptor (PXR) (AID 2283008)
Method in brief: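 Multiplexed TRANS reporter panel in HepG2; this component tracks PXR-Gal4-driven reporter mRNA after 24 h dosing, measured by RT-PCR with capillary electrophoresis fluorescence, fitted against DMSO.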

[3] = target: human RAR-related Orphan Receptor gamma (RORg), RORC (gene 6097) (UniProt P51449); assay: ATG_RORg_TRANS: Attagene TRANS-FACTORIAL HepG2 Assay for human RAR-related Orphan Receptor gamma (RORg) (AID 2283011)
Method in brief: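 Reporter transcripts from a transfected RORg-GAL4 chimera in HepG2 cells were quantified 24 h after dosing by RT-PCR, 6-FAM labelling, HpaI digestion and capillary electrophoresis; increases over DMSO baseline were fitted.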

[4] = target: Retinoic acid receptor RXR-alpha (Homo sapiens) (UniProt P19793); assay: ATG_RXRa_TRANS: Attagene TRANS-FACTORIAL HepG2 Assay for human Retinoid X Receptor alpha (RXRa) (AID 2283012)
Method in brief: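 TRANS format reporting activity of exogenous RXRa-Gal4 chimera in transiently transfected HepG2, 24 h exposure. Reporter transcripts quantified by RT-PCR with capillary electrophoresis, with gain of signal scored relative to DMSO.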

[5] = target: human Peroxisome Proliferator-activated Receptor delta (PPARd), PPARD (gene 5467) (UniProt Q03181); assay: ATG_PPARd_TRANS: Attagene TRANS-FACTORIAL HepG2 Assay for human Peroxisome Proliferator-activated Receptor delta (PPARd) (AID 2283002)
Method in brief: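 Multiplexed trans-activation format: HepG2 liver cells expressing exogenous NR-Gal4 chimeras and GAL4-UAS reporters were exposed for 24 h. Reporter mRNA was detected by RT-PCR with capillary electrophoresis fluorescence; activity fitted as gain of signal relative to DMSO.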

[6] = read-out: Intercellular Adhesion Molecule 1 (ICAM1), ICAM1 (gene 3383); assay: BSK_3C_ICAM1: BioMAP Diversity Plus: 3C Assay for Intercellular Adhesion Molecule 1 (ICAM1) Biomarker Activity (AID 2283003; active = hit-call score of the fitted dose curve at least 0.9, where 1 is the maximum; inactive = score below 0.9); settings: primary human endothelial cells (HUVEC); actives raise or lower the signal
Method in brief: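 ELISA readout of ICAM1 in human umbilical vein endothelial cells in the 3C system, taken 24 h post-dose. Gain or loss of signal versus DMSO was fitted in both directions, with SRB total-protein staining run in parallel.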

[7] = BSK_3C_Proliferation: Cell Proliferation Assessment in the BioMAP Diversity Plus: 3C Assay (AID 2283006; active = hit-call score of the fitted dose curve at least 0.9, where 1 is the maximum; inactive = score below 0.9); settings: primary human endothelial cells (HUVEC)
Method in brief: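 Proliferation as total protein: sulforhodamine B (0.1%) stain of TCA-fixed subconfluent human umbilical vein endothelial cells, absorbance 560 nm, 48 h after dosing. Activity fitted in both directions against DMSO baseline.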

[8] = target: Peroxisome proliferator-activated receptor gamma (Homo sapiens) (UniProt P37231); assay: ATG_PPARg_TRANS: Attagene TRANS-FACTORIAL HepG2 Assay for human Peroxisome Proliferator-activated Receptor-gamma (PPARg) (AID 2283007)
Method in brief: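 HepG2 cells are transiently transfected with GAL4-UAS reporter units driven by chimeric NR-Gal4 fusions and dosed for 24 h. Reporter mRNA is quantified by RT-PCR, 6-FAM labelling, HpaI digestion and capillary electrophoresis. Induction is scored against DMSO.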

[9] = target: human Retinoid X Receptor beta (RXRb), RXRB (gene 6257) (UniProt P28702); assay: ATG_RXRb_TRANS: Attagene TRANS-FACTORIAL HepG2 Assay for human Retinoid X Receptor beta (RXRb) (AID 2283013)
Method in brief: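 Readout is reporter transcript induction after 24 h dosing. It is measured by RT-PCR of total RNA followed by fluorescent capillary electrophoresis. HepG2 liver cells carry transfected multiple reporter units driven by an exogenous RXRb-Gal4 fusion; activity is relative to DMSO.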

[10] = read-out: E-selectin (Homo sapiens) (UniProt P16581); assay: BSK_3C_Eselectin: BioMAP Diversity Plus: 3C Assay for Eselectin Biomarker Activity (AID 2283015; active = hit-call score of the fitted dose curve at least 0.9, where 1 is the maximum; inactive = score below 0.9;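 also: cell surface E-selectin protein quantified by ELISA 24 h after dosing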); settings: primary human endothelial cells (HUVEC); actives raise or lower the signal
Method in brief: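 E-selectin ELISA readout, fitted bidirectionally relative to DMSO, taken 24 h post-dosing in HUVEC cultures of the 3C system. Overt cytotoxicity tracked with sulforhodamine B staining of parallel wells.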

[11] = read-out: Interleukin-1 alpha (IL1a), IL1A (gene 3552); assay: BSK_BE3C_IL1a: BioMAP Diversity Plus: BE3C Assay for Interleukin-1 alpha (IL1a) Biomarker Activity (AID 2283016; active = hit-call score of the fitted dose curve at least 0.9, where 1 is the maximum; inactive = score below 0.9); settings: primary human bronchial epithelial cells; actives raise or lower the signal
Method in brief: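 IL-1a measured by ELISA after 24 h treatment of human primary bronchial epithelial cells, with gain or loss of signal fitted versus DMSO. Parallel cultures stained with SRB gauge overt cytotoxicity.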

[12] = read-out: Monocyte Chemoattractant Protein-1 (MCP1), CCL2 (gene 6347); assay: BSK_3C_MCP1: BioMAP Diversity Plus: 3C Assay for Monocyte Chemoattractant Protein-1 (MCP1) Biomarker Activity (AID 2283017; active = hit-call score of the fitted dose curve at least 0.9, where 1 is the maximum; inactive = score below 0.9); settings: primary human endothelial cells (HUVEC); actives raise or lower the signal
Method in brief: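 MCP-1 was measured by ELISA 24 h after dosing in primary HUVEC 3C cultures and fitted in both directions relative to DMSO; cytotoxicity was checked by SRB total-protein staining in parallel wells.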

[13] = read-out: Monocyte Chemoattractant Protein-1 (MCP1), CCL2 (gene 6347); assay: BSK_4H_MCP1: BioMAP Diversity Plus: 4H Assay for Monocyte Chemoattractant Protein-1 (MCP1) Biomarker Activity (AID 2283018; active = hit-call score of the fitted dose curve at least 0.9, where 1 is the maximum; inactive = score below 0.9); settings: primary human endothelial cells (HUVEC); actives raise or lower the signal
Method in brief: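 ELISA of MCP-1 (CCL2) 24 h after chemical dosing of HUVEC in the BioMAP 4H system. Gain or loss versus DMSO fitted; parallel SRB staining (560 nm) tracked overt cytotoxicity.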

[14] = read-out: Human Leukocyte Antigen - DR isotype (HLADR), HLA-DRA (gene 3122); assay: BSK_3C_HLADR: BioMAP Diversity Plus: 3C Assay for Human Leukocyte Antigen - DR isotype (HLADR) Biomarker Activity (AID 2283019; active = hit-call score of the fitted dose curve at least 0.9, where 1 is the maximum; inactive = score below 0.9); settings: primary human endothelial cells (HUVEC); actives raise or lower the signal
Method in brief: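 Bidirectional fitting against DMSO was applied to the HLA-DR ELISA signal from human umbilical vein endothelial cells, 24 h post-dose. Cytotoxicity came from parallel SRB total-protein staining; 3C proliferation was counted by SRB at 48 h.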

[15] = target: Retinoic acid receptor alpha (Homo sapiens) (UniProt P10276); assay: ATG_RARa_TRANS: Attagene TRANS-FACTORIAL HepG2 Assay for human Retinoic Acid Receptor alpha (RARa) (AID 2283005)
Method in brief: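 HepG2 cells transiently transfected with multiple reporter units expressing chimeric RARα-GAL4 fusion, with GAL4-UAS-driven reporters. After 24 h compound exposure, reporter mRNA induction quantified by RT-PCR and capillary electrophoresis with fluorescent labeling; gain-of-signal fitted relative to DMSO control.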

[16] = target: human Retinoic Acid Receptor gamma (RARg), RARG (gene 5916) (UniProt P13631); assay: ATG_RARg_TRANS: Attagene TRANS-FACTORIAL HepG2 Assay for human Retinoic Acid Receptor gamma (RARg) (AID 2283009)
Method in brief: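 Transactivation of exogenous RARg-Gal4 fusion measured as reporter transcript induction after 24 h in transfected HepG2 cells. RNA reverse-transcribed, amplified, fluorescently labeled and resolved by capillary electrophoresis; increase relative to DMSO.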

[17] = target: human RAR-related Orphan Receptor beta (RORb), RORB (gene 6096) (UniProt Q92753); assay: ATG_RORb_TRANS: Attagene TRANS-FACTORIAL HepG2 Assay for human RAR-related Orphan Receptor beta (RORb) (AID 2283010)
Method in brief: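 Read-out is reporter mRNA induction, quantified by RT-PCR with fluorescent capillary electrophoresis, 24 h post-dose in transiently transfected HepG2 expressing exogenous NR-Gal4 chimera. Activity fitted upward versus DMSO.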

[18] = target: human Retinoic Acid Receptor beta (RARb), RARB (gene 5915) (UniProt P10826); assay: ATG_RARb_TRANS: Attagene TRANS-FACTORIAL HepG2 Assay for human Retinoic Acid Receptor beta (AID 2283004)
Method in brief: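 Induction of reporter mRNA from a chimeric RARb-Gal4 construct was measured by RT-PCR, FAM labelling, HpaI digestion and capillary electrophoresis. Measurements followed 24 h compound treatment of transiently transfected human HepG2 liver cells, with DMSO as baseline.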

[19] = target: human Thyroid Receptor alpha (THRa1), THRA (gene 7067) (UniProt P10827); assay: ATG_THRa1_TRANS: Attagene TRANS-FACTORIAL HepG2 Assay for human Thyroid Receptor alpha (THRa1) (AID 2283014)
Method in brief: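 Transcripts from GAL4-UAS-driven reporters, measured after 24 h compound exposure by RT-PCR plus capillary electrophoresis of 6-FAM-labeled fragments, were fitted for gain of signal relative to DMSO. Cells: transiently transfected HepG2 expressing NR-Gal4 chimeras.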

Measured: AC50

Chain of human Peroxisome Proliferator-activated Receptor delta (PPARd), PPARD (gene 5467) (Q03181 whole entry, looked up, the tested form may be a part): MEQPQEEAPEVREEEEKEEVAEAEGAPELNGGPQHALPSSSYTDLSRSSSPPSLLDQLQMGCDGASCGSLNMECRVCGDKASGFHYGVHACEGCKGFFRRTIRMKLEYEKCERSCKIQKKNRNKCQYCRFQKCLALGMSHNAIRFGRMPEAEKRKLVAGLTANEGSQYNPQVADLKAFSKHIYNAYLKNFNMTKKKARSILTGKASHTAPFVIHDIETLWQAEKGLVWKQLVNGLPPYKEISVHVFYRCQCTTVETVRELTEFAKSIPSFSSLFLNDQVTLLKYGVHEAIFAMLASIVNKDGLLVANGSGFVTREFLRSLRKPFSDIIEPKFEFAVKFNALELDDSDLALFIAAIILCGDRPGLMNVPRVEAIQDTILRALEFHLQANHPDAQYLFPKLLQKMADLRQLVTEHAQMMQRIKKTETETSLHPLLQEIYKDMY
Chain of human RAR-related Orphan Receptor beta (RORb), RORB (gene 6096) (Q92753 whole entry, looked up, the tested form may be a part): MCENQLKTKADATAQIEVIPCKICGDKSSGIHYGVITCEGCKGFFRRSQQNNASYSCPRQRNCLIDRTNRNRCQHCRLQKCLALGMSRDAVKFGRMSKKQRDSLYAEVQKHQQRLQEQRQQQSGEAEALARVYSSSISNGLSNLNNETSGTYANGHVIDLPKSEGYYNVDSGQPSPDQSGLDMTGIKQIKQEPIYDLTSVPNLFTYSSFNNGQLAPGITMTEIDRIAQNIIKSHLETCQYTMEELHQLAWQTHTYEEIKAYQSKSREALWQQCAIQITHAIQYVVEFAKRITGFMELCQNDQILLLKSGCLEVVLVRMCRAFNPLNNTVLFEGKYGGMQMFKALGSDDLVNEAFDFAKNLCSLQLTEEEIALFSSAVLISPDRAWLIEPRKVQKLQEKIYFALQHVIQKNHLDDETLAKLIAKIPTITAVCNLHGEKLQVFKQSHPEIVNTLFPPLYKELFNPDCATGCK
Chain of Retinoic acid receptor alpha (Homo sapiens) (P10276 whole entry, looked up, the tested form may be a part): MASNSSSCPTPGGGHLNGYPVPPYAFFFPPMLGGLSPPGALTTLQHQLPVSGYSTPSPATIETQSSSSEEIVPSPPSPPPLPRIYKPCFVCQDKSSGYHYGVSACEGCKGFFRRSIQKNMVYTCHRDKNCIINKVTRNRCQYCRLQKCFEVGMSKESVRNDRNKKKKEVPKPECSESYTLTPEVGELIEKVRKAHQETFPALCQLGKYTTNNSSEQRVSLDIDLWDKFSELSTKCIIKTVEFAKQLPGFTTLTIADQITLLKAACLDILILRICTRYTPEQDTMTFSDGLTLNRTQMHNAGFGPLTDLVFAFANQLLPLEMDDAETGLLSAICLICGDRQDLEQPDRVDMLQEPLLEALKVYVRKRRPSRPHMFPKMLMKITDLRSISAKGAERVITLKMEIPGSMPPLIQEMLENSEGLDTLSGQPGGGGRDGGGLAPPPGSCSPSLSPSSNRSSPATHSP
Chain of human Retinoic Acid Receptor gamma (RARg), RARG (gene 5916) (P13631 whole entry, looked up, the tested form may be a part): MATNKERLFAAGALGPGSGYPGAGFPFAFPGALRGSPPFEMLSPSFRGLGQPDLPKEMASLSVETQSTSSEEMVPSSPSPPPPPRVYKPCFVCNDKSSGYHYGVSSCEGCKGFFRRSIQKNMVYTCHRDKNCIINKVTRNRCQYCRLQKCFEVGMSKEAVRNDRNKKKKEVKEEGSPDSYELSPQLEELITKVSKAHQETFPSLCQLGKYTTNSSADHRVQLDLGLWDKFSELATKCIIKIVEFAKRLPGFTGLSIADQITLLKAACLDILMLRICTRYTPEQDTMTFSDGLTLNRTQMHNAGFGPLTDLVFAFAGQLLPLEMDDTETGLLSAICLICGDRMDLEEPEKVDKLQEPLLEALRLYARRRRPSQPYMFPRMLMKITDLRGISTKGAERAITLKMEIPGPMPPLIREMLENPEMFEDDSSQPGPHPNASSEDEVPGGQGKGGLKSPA
Chain of Nuclear receptor subfamily 1 group I member 2 (Homo sapiens) (O75469 whole entry, looked up, the tested form may be a part): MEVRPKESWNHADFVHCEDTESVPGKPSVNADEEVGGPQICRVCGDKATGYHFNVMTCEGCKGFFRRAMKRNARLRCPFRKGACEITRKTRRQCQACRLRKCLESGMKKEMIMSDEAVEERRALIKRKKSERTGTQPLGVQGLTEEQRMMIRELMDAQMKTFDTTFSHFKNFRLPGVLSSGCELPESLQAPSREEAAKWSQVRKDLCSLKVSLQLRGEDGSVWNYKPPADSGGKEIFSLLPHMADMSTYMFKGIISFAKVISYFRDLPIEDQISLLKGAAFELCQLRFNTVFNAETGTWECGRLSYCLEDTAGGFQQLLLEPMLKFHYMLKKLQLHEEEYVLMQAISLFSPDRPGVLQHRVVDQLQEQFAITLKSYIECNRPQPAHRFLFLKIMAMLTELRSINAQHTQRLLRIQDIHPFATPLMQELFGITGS
Chain of human Thyroid Receptor alpha (THRa1), THRA (gene 7067) (P10827 whole entry, looked up, the tested form may be a part): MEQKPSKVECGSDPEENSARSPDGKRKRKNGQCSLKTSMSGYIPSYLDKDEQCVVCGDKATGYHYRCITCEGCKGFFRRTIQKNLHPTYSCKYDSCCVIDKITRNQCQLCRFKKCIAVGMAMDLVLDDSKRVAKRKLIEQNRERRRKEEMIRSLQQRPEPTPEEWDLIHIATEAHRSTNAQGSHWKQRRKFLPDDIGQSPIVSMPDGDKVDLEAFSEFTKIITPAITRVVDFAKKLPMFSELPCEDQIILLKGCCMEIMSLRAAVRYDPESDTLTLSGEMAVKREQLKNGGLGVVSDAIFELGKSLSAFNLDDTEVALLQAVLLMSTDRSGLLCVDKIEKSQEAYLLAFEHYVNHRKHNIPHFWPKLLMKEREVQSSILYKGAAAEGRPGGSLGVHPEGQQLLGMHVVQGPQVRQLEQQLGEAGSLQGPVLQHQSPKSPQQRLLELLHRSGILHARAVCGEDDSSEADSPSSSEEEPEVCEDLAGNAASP
Chain of human Peroxisome Proliferator-activated Receptor alpha (PPARa), PPARA (gene 5465) (Q07869 whole entry, looked up): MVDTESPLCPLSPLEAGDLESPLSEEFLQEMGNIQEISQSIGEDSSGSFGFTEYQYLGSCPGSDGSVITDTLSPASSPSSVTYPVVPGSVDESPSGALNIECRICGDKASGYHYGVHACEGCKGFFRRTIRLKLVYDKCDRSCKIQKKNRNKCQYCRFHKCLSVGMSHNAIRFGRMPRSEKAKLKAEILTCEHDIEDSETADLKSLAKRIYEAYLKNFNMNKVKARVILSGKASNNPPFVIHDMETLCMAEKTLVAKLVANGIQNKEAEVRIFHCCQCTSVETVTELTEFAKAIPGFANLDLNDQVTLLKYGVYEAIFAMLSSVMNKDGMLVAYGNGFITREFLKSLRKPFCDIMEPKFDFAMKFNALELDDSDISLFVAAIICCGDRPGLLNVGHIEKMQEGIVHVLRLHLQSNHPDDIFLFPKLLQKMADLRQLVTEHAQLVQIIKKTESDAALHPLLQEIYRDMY
Chain of human Retinoic Acid Receptor beta (RARb), RARB (gene 5915) (P10826 whole entry, looked up, the tested form may be a part): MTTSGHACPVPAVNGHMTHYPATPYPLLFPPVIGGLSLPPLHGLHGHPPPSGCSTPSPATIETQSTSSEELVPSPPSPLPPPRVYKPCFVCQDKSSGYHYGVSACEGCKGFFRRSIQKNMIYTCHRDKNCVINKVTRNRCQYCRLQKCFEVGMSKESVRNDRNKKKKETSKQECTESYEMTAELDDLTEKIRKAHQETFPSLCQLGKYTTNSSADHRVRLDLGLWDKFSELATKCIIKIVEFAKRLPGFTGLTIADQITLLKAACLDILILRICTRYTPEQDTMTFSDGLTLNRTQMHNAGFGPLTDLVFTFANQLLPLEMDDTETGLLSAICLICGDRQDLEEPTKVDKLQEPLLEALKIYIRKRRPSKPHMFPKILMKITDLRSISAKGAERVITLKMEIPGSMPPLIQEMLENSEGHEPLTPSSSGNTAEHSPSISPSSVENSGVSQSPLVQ
Chain of human Retinoid X Receptor beta (RXRb), RXRB (gene 6257) (P28702 whole entry, looked up, the tested form may be a part): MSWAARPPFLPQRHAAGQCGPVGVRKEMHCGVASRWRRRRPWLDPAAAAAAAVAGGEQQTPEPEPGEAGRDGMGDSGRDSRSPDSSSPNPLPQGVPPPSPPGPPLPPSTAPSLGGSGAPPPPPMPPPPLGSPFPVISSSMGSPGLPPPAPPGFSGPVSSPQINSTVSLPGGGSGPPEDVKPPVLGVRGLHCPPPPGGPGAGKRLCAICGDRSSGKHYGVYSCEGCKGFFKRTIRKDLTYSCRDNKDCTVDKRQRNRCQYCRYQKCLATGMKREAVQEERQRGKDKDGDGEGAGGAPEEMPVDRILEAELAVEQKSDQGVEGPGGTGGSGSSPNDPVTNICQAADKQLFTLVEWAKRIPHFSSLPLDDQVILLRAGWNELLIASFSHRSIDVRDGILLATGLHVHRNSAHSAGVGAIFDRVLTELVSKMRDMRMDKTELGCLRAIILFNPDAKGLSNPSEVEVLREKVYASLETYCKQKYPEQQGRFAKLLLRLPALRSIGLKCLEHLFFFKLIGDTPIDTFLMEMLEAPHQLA
Chain of Peroxisome proliferator-activated receptor gamma (Homo sapiens) (P37231 whole entry, looked up, the tested form may be a part): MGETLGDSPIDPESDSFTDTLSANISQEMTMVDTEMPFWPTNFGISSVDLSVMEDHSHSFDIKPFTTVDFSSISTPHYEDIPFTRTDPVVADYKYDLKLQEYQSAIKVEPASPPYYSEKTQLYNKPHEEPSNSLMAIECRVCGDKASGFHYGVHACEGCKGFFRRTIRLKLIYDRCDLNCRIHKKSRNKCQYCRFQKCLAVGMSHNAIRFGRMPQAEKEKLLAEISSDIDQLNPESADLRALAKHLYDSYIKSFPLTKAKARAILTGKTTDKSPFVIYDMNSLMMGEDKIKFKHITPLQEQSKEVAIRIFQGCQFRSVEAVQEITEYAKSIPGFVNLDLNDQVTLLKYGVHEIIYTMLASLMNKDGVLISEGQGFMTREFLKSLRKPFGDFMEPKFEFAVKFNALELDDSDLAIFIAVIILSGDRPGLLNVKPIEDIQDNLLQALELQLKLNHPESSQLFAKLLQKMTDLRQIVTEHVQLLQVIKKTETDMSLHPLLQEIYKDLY

O=C(O)CC(C(=O)O)S(=O)(=O)O (centres undefined)
inactive: [1] | [2] | [3] | [4]

COc1ccc(C(=O)c2ccccc2)c(O)c1
inactive: [5] | [6] | [7] | [4] | [10] | [11] | [13]
active: [8] 33.1 µM | [2] 27.3 µM | [9] 28.7 µM | [12] 0.185 µM | [14] 27.8 µM

C=C(C)C1CC=C(C)C(OC(C)=O)C1 (centres undefined)
inactive: [5] | [15] | [8] | [2] | [16] | [17] | [9]

CC(C)(CO)COC(=O)C(C)(C)CO
inactive: [5] | [18] | [2] | [17] | [19]

O=C(O)CCC(=O)O
inactive: [1] | [17] | [9]

O=C(C=Cc1ccccc1)OCCc1ccccc1
inactive: [1] | [17] | [3] | [9] | [19]
active: [8] 3.05 µM

OCCCc1ccccc1
inactive: [5] | [15] | [8] | [16] | [17] | [4] | [9]

CCCCCCCC(=O)OCC(COC(=O)CCCCCCC)OC(=O)CCCCCCC
inactive: [1] | [8] | [17] | [19]

CCCC=C(C=O)CC
inactive: [1] | [2]

C=Cc1ccc(OC(C)=O)cc1
inactive: [5] | [18] | [8] | [2] | [17] | [3] | [9] | [19]

C=C(C)C(=O)OCCOC(=O)C(=C)C
active: [8] 62.2 µM
inactive: [5] | [18] | [15] | [2] | [16] | [17] | [4] | [9]

CC1=CP(=O)(c2ccccc2)CC1 (centres undefined)
inactive: [5] | [15] | [2] | [16] | [3] | [9] | [19]

CC12CCC(CC1)C(C)(C)O2
inactive: [5] | [18] | [17] | [3] | [9]

CCCCC(C=O)CC (centres undefined)
inactive: [1] | [8] | [4] | [9]

C=C(C)OC(C)=O
inactive: [1] | [16] | [3]

C=C(C)C1CC=C(C)CC1 (centres undefined)
inactive: [1] | [16] | [3] | [9]

O=C(O)C1CCC(C(=O)O)CC1 (centres undefined)
inactive: [1] | [9]

Cn1cccc1
inactive: [5] | [15] | [8] | [2] | [17] | [3] | [4] | [9]

O=C1c2ccccc2C(=O)c2cc(S(=O)(=O)O)ccc21
inactive: [1] | [8] | [4] | [9]

CCCCCCCCCCCCC
inactive: [1] | [8] | [3] | [4] | [9] | [19]

COc1cc(C)ccc1O
inactive: [5] | [15] | [8] | [17] | [4] | [9] | [19]

CC(C)=CCl
inactive: [1] | [16] | [3] | [4] | [19]

CC1=C(O)C(=O)C(C)O1 (centres undefined)
inactive: [5] | [18] | [15] | [16] | [17] | [3] | [9]
